# According to PubChem BioAssay AID720690 (Broad Institute, 2013):
# Measured potencies and affinities stand elsewhere. The source made the active and inactive calls.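 Rule for the calls: active = every repeat run showing a signal drop whose fitted half-maximal concentration is at most twice the top tested concentration; inconclusive = repeat runs disagree, or flat partial drop, or poor fit; inactive = the rest.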
# Experiment: general mammalian cell viability loss – activator set, cherry-pick, cytotoxicity control for miR-122 modulator project, dose response (AID 720690);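 note: 0% = neutral control wells and -100% = MG132 cytotoxic control wells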
# Conditions: HEK293T viability, CellTiter-Glo luminescence, 48 h; series mostly up to 26 µM; activity change, negative = cytotoxicity: at the top concentration
row,SMILES,"activity change, negative = cytotoxicity"
1,COc1cccc(-c2ccc3c(c2)O[C@H](CN(C)C(=O)C2CCOCC2)[C@H](C)CN([C@@H](C)CO)S3(=O)=O)c1,-9.25% (inactive)
2,C[C@H]1CN([C@@H](C)CO)S(=O)(=O)c2ccc(-c3ccc(C(=O)N(C)C)cc3)cc2O[C@H]1CN(C)C(=O)C1CCC1,5.13% (inactive)
3,CO[C@H]1CN(C)C(=O)c2cc(NC(C)=O)ccc2OC[C@@H](C)N(C(=O)c2ccccn2)C[C@H]1C,-7.67% (inactive)
4,COCC(=O)Nc1ccc2c(c1)C(=O)N(C)[C@H]1CC[C@@H](CC(=O)NCCCN(C)C)O[C@@H]1CO2,-10.5% (inactive)
5,Cc1cccc(NC(=O)C[C@H]2CC[C@H]3[C@@H](COc4ccc(NC(=O)NC(C)C)cc4C(=O)N3C)O2)c1,9.81% (inactive)
6,COCC(=O)N(C)C[C@H]1[C@H](c2ccccc2)[C@@H](CO)N1C(=O)NC(C)C,-5.13% (inactive)
7,COc1cccc(CNC(=O)C[C@@H]2CC[C@@H]3[C@H](COc4ccc(NC(C)=O)cc4C(=O)N3C)O2)c1,0.833% (inactive)
8,CCNC(=O)C[C@H]1CC[C@H]2[C@H](COc3ccc(NC(=O)Nc4cccc(OC)c4)cc3C(=O)N2C)O1,-2.63% [at 23.5 µM] (inactive)
9,C[C@@H]1CN([C@H](C)CO)S(=O)(=O)c2ccc(-c3ccc(C(=O)N(C)C)cc3)cc2O[C@@H]1CN(C)C(=O)C1CCC1,0.607% (inactive)
10,Cc1nn(C)cc1NC(=O)C[C@H]1CC[C@@H]2[C@H](COc3ccc(NC(=O)Nc4cccc(Cl)c4)cc3C(=O)N2C)O1,3.12% (inactive)
11,C[C@@H]1CN([C@H](C)CO)S(=O)(=O)c2ccc(C3=CCCCC3)cc2O[C@@H]1CN(C)C(=O)Cc1ccncc1,-27.7% (inactive)
12,CN1C(=O)c2cc(NC(=O)c3cccc(C(F)(F)F)c3)ccc2OC[C@H]2O[C@H](CC(=O)NCCN3CCCC3)CC[C@H]21,-2.32% (inactive)
13,C[C@H](CO)N1C[C@H](C)[C@@H](CN(C)Cc2ccc(Oc3ccccc3)cc2)Oc2ncc(-c3cncnc3)cc2C1=O,-8.03% (inactive)
14,CCOC(=O)C1CN(S(=O)(=O)c2ccccc2)CCN1S(=O)(=O)c1ccccc1 (stereo not given),-5.76% (inactive)
15,C/C=C/c1ccc2c(c1)O[C@H](CN(C)C(=O)c1cnccn1)[C@H](C)CN([C@H](C)CO)S2(=O)=O,8.36% (inactive)
16,COc1cccc(CNC(=O)C[C@@H]2CC[C@@H]3[C@@H](COc4ccc(NC(C)=O)cc4C(=O)N3C)O2)c1,-15.2% (inactive)
17,C/C=C/c1ccc([C@H]2[C@@H](CNC(=O)c3ccncc3)N(C(=O)CC)[C@H]2CO)cc1,-7% [at 23.5 µM] (inactive)
18,C/C=C/c1ccc([C@@H]2[C@@H](CO)N(C(=O)Cc3cccnc3)[C@H]2CNC(C)=O)cc1,-15% (inactive)
19,CNC(=O)C[C@H]1CC[C@@H]2[C@H](COc3ccc(NC(=O)c4cccc(OC)c4)cc3C(=O)N2C)O1,-2.16% [at 23.5 µM] (inactive)
20,C/C=C/c1ccc([C@H]2[C@H](CO)N[C@@H]2CN(CC)C(=O)c2cccnc2)cc1,-12.1% (inactive)

row,SMILES,"activity change, negative = cytotoxicity"
1,Cc1c(CC(=O)NCCCC(=O)O)c(=O)oc2cc3occ(-c4ccccc4)c3cc12,3.83% (inactive)
2,COc1ccc(CNC(=O)NCCc2c[nH]c3ccccc23)cc1,26.2% (inactive)
3,C/C=C/c1ccc([C@H]2[C@H](CO)N[C@H]2CN(C)S(=O)(=O)c2ccccc2)cc1,-14.5% (inactive)
4,C[C@@H]1CN([C@H](C)CO)C(=O)c2cccc(NC(=O)c3ccc(-c4nccs4)cc3)c2O[C@H]1CN(C)S(=O)(=O)c1ccc(F)cc1,-0.125% [at 23.5 µM] (inactive)
5,CNC(=O)C[C@@H]1CC[C@@H]2[C@H](COc3ccc(NC(=O)NC(C)C)cc3C(=O)N2C)O1,-16.3% (inactive)
6,NS(=O)(=O)c1ccc(Nc2nc(-c3cccnc3)cs2)cc1,-0.393% (inactive)
7,COc1ccc(C(C#N)Nc2ccc(C)cc2)cc1 (stereo not given),-11% (inactive)
8,CC(=O)N1[C@H](CO)[C@H](c2ccccc2)[C@@H]1CN(C(=O)c1ccc(F)cc1)C(C)C,13.3% [at 23.5 µM] (inactive)
9,Cc1oc(-c2ccc(Cl)cc2)nc1CN1CCCC(C(=O)NCc2ccco2)C1 (stereo not given),-7.14% (inactive)
10,O=C(COc1cccc2ccccc12)Nc1nc2ccccc2[nH]1,19.3% (inactive)
11,CC(C)C#Cc1ccc2c(c1)O[C@H](CN(C)C(=O)c1ccncc1)[C@H](C)CN([C@@H](C)CO)S2(=O)=O,2.1% (inactive)
12,C[C@@H]1CN([C@H](C)CO)C(=O)c2cc(NC(=O)Nc3ccc(C(F)(F)F)cc3)ccc2O[C@@H]1CN(C)CC1CCCCC1,5.66% (inactive)
13,Cc1nn(C)cc1NC(=O)C[C@@H]1CC[C@@H]2[C@H](COc3ccc(NC(=O)Nc4cccc(Cl)c4)cc3C(=O)N2C)O1,5.79% (inactive)
14,C[C@@H]1CN([C@H](C)CO)S(=O)(=O)c2ccc(-c3ccccc3)cc2O[C@@H]1CN(C)C(=O)c1ccc2c(c1)OCO2,-20.1% (inactive)
15,CC(C)Oc1ccc(CNCCC2(C(C)C)CCOC(C)(C)C2)cc1 (stereo not given),12% (inactive)
16,C[C@@H]1CN([C@@H](C)CO)S(=O)(=O)c2ccc(/C=C/c3ccccc3)cc2O[C@@H]1CN(C)C(=O)NC1CCCCC1,-4.62% (inactive)
17,CCC(=O)Nc1ccc2c(c1)C(=O)N(C)[C@@H]1CC[C@H](CC(=O)Nc3cccc(OC)c3)O[C@@H]1CO2,-2.86% (inactive)
18,CCC(=O)N1[C@H](CN(C)C(C)=O)[C@H](c2ccc(-c3cccnc3)cc2)[C@@H]1CO,-3.45% (inactive)
19,CN1C(=O)c2cc(NC(=O)c3cccc(C(F)(F)F)c3)ccc2OC[C@@H]2O[C@@H](CC(=O)NCCN3CCCC3)CC[C@@H]21,9.28% (inactive)
20,CC(C)C(=O)Nc1ccc2c(c1)C(=O)N(C)[C@H]1CC[C@@H](CC(=O)NCCCN(C)C)O[C@H]1CO2,5.88% (inactive)
